Measured values: PubChem BioAssay (Tox21)
Inconclusive results are not listed. A call without a number means that no potency is given here. Calls of active or inactive are those of the source. Calls come from the whole dose curve; as a rule, active = well fitted inhibition curve with a large enough effect in the signal ratio in the repeat runs, with a control signal flat; inconclusive = weak or mixed curves, or effect the other way; inactive = flat fitted curve, though single readings scatter; the % refers to the signal ratio.

Each compound was assayed against D(2) dopamine receptor (Homo sapiens) (UniProt P14416) (assay: Dopamine D2 receptor (DRD2) small molecule antagonists, cell-based qHTS assay (AID 1963595)). Conditions: HEK293-DRD2 cAMP HTRF antagonist mode; series mostly up to 92.4 µM.
Method in brief: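 HEK293 cells stably expressing DRD2 were preincubated with 0.1 mM Ro20-1724, then with compound for 10 min at room temperature. Cells were stimulated with 200 nM NKH477 plus 12 nM quinpirole for 30 min, and cAMP was read by HTRF.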
Potency is the fitted concentration of half-maximal effect.

Chain of D(2) dopamine receptor (Homo sapiens) (P14416 whole entry, looked up): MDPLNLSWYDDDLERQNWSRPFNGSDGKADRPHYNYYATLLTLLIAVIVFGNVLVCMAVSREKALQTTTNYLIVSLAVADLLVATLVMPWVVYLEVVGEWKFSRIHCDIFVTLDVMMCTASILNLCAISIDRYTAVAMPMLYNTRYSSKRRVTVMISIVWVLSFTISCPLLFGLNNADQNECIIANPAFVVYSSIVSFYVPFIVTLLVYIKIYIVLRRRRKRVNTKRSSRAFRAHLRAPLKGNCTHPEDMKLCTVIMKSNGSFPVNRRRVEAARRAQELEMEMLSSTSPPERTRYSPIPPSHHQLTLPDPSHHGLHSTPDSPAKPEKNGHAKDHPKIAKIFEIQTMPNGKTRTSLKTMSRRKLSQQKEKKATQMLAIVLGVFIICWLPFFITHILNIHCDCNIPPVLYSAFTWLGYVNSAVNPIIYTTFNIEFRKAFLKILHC

Structure (SMILES) | Potency | activity change, negative = inhibition
COc1ccc(C(=O)/C(Br)=C\C(=O)O)cc1 | inactive | –
O=c1[nH]c2ccccc2n1CCCN1CCN(C(c2ccccc2)c2ccccc2)CC1 | 11900 nM (active) | –
Cc1ccc(O)c(C(C)(C)C)c1 | inactive | –
N[C@@H](C(=O)N[C@@H]1C(=O)N2C(C(=O)O)=C(Cl)CS[C@H]12)c1ccccc1 | – | 6.7% [at 8.38 µM] (inactive)
CCCC(=O)O[C@]1(C(=O)CCl)[C@@H](C)C[C@H]2[C@@H]3CCC4=CC(=O)C=C[C@]4(C)[C@@]3(F)C(=O)C[C@@]21C | inactive | –
Cc1cccc(O)c1N | inactive | –
Cc1cc(O)c2c(c1)C(=O)c1cc(O)cc(O)c1C2=O | inactive | –
O=c1cc(-c2ccc(O)cc2)oc2cc(O)cc(O)c12 | inactive | –
CCCCCCCC/C=C/CCCCCCCC1=NCCN1CCO | inactive | –
CC1=NN(c2cc(Cl)c(S(=O)(=O)O)cc2Cl)C(=O)C1N=Nc1ccc(S(=O)(=O)O)cc1 (stereo not drawn) | inactive | –
CN(C)CC/C=C1\c2ccccc2Sc2ccc(Cl)cc21 | 531 nM (active) | –
C(=C(c1ccccc1)c1ccccc1)c1ccccc1 | inactive | –
NC(=O)C1(N2CCCCC2)CCN(CCCN2c3ccccc3CCc3ccc(Cl)cc32)CC1 | 376 nM (active) | –
O=C1c2ccccc2C(=O)c2c(O)c(O)cc(O)c21 | inactive | –
CCCCCCCCNC(C)C(O)c1ccc(SC(C)C)cc1 (stereo not drawn) | inactive | –
CCOc1ccc2nc3cc(N)ccc3c(N)c2c1 | inactive | –
CC1=NN(c2ccc(S(=O)(=O)O)cc2)C(=O)C1N=Nc1ccccc1 (stereo not drawn) | inactive | –
CNCC[C@@H](Oc1ccccc1C)c1ccccc1 | inactive | –
